The values below come from PubChem BioAssay AID2642 (Johns Hopkins Ion Channel Center, 2010).

SMILES strings stand for the structures. Out of some 310,000 compounds screened, about 3,900 (1.3%) were called active.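 The calls were made as follows: active = compounds whose thallium flux B-score, printed positive for inhibition, exceeds three library SD while starting fluorescence stays within three; inactive = the rest.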 Only a selection was taken, and actives are over-represented in it overall.

For the experiment, the target named is Potassium voltage-gated channel subfamily KQT member 1 (Homo sapiens) (UniProt P51787). Description: KCNQ1 potassium current blockers – cell-based, thallium flux, high-throughput, primary screen (AID 2642).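 Also: channel opened by potassium depolarization with thallium stimulus after 20 min compound exposure.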 The settings on record: CHO-K1 KCNQ1, FluxOR thallium flux fluorescence, at 10 µM; stronger effect = higher value.
Chain of Potassium voltage-gated channel subfamily KQT member 1 (Homo sapiens) (P51787 whole entry, looked up): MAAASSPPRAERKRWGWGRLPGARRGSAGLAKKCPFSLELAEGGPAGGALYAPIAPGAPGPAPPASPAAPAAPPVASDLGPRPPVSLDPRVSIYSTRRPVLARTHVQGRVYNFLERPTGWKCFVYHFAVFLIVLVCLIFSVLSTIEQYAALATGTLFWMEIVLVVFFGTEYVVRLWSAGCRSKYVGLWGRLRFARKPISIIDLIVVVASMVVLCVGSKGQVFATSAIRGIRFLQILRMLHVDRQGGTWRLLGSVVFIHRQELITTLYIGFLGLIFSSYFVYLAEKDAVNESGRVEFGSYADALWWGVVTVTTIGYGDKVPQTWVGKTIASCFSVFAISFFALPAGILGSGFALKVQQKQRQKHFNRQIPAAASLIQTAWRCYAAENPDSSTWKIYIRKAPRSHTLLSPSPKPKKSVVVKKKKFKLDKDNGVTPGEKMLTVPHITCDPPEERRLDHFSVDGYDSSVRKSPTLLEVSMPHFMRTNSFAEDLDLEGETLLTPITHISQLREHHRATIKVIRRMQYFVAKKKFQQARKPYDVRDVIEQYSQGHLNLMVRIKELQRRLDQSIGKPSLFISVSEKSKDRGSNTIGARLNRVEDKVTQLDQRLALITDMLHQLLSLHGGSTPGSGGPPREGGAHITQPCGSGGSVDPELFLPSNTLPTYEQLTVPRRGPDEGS
Turning to `COc1ccc(/C(=N\O)c2nccc3cc(OC)c(OC)cc23)cc1OC`, the B-score entry is “inactive”.

`CCc1cccc(NC(=O)C2CCCN(S(=O)(=O)c3ccc4[nH]c(=O)ccc4c3)C2)c1` (stereo not drawn): the B-score result was “inactive”.

Regarding `OC(COc1cccc2ccccc12)CN1CCN(c2ccccn2)CC1` (stereo not drawn), the B-score result was “inactive”.

On to `C=CS(=O)c1sc(Cl)c(N2CCOCC2)c1[N+](=O)[O-]` (stereo not drawn), for which the B-score is 7 (active).

As to `CCN(CC)CC(=O)Nc1sc2c(c1C(=O)c1ccccc1C)CCC2`, the B-score is 8 (active).

Take `CCN(Cc1nc2ccccc2c(=O)[nH]1)Cc1cc(=O)oc2cc(C)c(C)cc12`: the B-score entry is “inactive”.

Take `O=C1CCc2cc(S(=O)(=O)N3CCC(C(=O)NCc4ccccc4Cl)CC3)ccc2N1`: the B-score was 8 (active).

As for `CC(=O)c1cccc(NC(=O)c2ccncc2)c1`, the B-score entry was “inactive”.

Regarding `COc1ccc(C)cc1NC(=S)Nc1ccccc1SC`, the B-score entry was “inactive”.

For `CC1(c2nnc(Cc3ccccc3)o2)CC(c2ccccc2F)=NO1` (stereo not drawn), the B-score entry is “inactive”.

For the compound `O=C(CNCCC1=CCCCC1)Nc1ccccc1N1CCCCCC1`, the B-score was 12 (active).

As for `COC(=O)c1c(NC(=O)COC(=O)[C@@H](NS(=O)(=O)c2ccccc2)C(C)C)sc2c1CCC2`, the B-score result was “inactive”.

For the compound `O=C(Nc1nnc(-c2ccccc2)o1)c1cc(-c2cccs2)nc2ccccc12`, the B-score result was “inactive”.

In the case of `Cc1ccc(OCCCCN2CCCCC2)c(Br)c1`, the B-score entry was “inactive”.

In the case of `CC(=O)N1c2ccc(S(=O)(=O)N3CCCC(C(=O)Nc4cccc(Cl)c4)C3)cc2CC1C` (stereo not drawn), the B-score entry is “inactive”.

Consider `COc1ccc(C(=O)C2CCCN(Cc3cccn3-c3ccccn3)C2)c(C)c1` (stereo not drawn), for which the B-score was 9 (active).

On to `COc1ccc(-c2csc3ncnc(Oc4ccc5c(C)cc(=O)oc5c4)c23)cc1`, for which the B-score result was “inactive”.

Turning to `COc1ccccc1N1N=C(c2cccs2)CC1c1ccccc1` (stereo not drawn), the B-score result was “inactive”.

As for `CC1(C)CC(N2CCN(C(c3ccccc3)c3ccccc3)CC2)=CC(=[N+]2CCCCC2)C1`, the B-score was 9 (active).

For `COc1ccccc1C(=O)NC(CCSC)C(=O)NNC(=O)c1csc(N2CCOCC2)n1` (stereo not drawn), the B-score result is “inactive”.

Turning to `O=C1CCCN1CCCNC(=S)Nc1ccc(F)c(Cl)c1`, the B-score is 7 (active).

Turning to `COc1ccc(S(=O)(=O)/N=C2\C=C(NS(=O)(=O)c3ccccc3)C(=O)c3ccccc32)cc1`, the B-score is 6 (active).

For the compound `CC1=C(C(N)=O)C(c2sccc2C)n2nnnc2N1` (stereo not drawn), the B-score entry is “inactive”.

`Cc1cccc(NC(=O)CSCC(=O)Nc2nnc(C3CC3)s2)c1`: the B-score entry was “inactive”.

Consider `CCc1ccc2c(c1)C1(NN=C(c3ccccc3)S1)C(=O)N2` (stereo not drawn), for which the B-score is 11 (active).

Consider `Cc1cccc(CSc2nnc(NC(=O)CSc3nnc(C)s3)s2)c1`, for which the B-score result is “inactive”.

Turning to `Cc1nc(C(=O)Nc2ccc(Cl)cc2)sc1C1(C)CC(c2ccccc2)=NO1` (stereo not drawn), the B-score was 6 (active).

Take `NS(=O)(=O)c1cc(C(=O)NCCOc2ccccc2)c(Cl)cc1Cl`: the B-score result is “inactive”.

Consider `NS(=O)(=O)c1ccc(CCNC(=O)CNC(=O)Cc2ccccc2)cc1`, for which the B-score entry is “inactive”.

With `COc1cccc(/C=N/NC(=O)c2[nH]nc3c2CCc2ccccc2-3)c1O`, the B-score result was “inactive”.

In the case of `CN(C)Cc1ccccc1C1(O)c2ccccc2CSc2ccccc21` (stereo not drawn), the B-score is 7 (active).

With `Cc1cc(-c2csc(N)n2)c(C)n1Cc1ccccc1`, the B-score result is “inactive”.

For the compound `O=C(CNS(=O)(=O)c1ccccc1)N1CCN(C(=O)c2ccco2)CC1`, the B-score entry was “inactive”.

Take `COc1ccccc1NC(=O)C[n+]1ccccc1`: the B-score result is “inactive”.

For the compound `COc1ccc(CCNc2cc(N3CCN(C(=O)c4ccccc4OC)CC3)ccc2[N+](=O)[O-])cc1OC`, the B-score result is “inactive”.

Take `OCC1(Cc2ccccc2C(F)(F)F)CCN(Cc2cccc3cnccc23)CC1`: the B-score result is “inactive”.

As to `C=CCOc1cccc(C2C(C(=O)c3ccc(C)o3)=C(O)C(=O)N2c2nnc(C)s2)c1` (stereo not drawn), the B-score was 11 (active).

As to `Cc1ccc(S(=O)(=O)N2CCC3(CC2)OCCO3)c(C)c1`, the B-score result was “inactive”.

Regarding `Cc1ccccc1CCNC(=O)C1CCC(=O)N(Cc2ccc(Cl)cc2)C1` (stereo not drawn), the B-score result is “inactive”.

For `COC(=O)c1ccc(NC(=O)c2cc(Cl)ccc2OC)cc1`, the B-score entry was “inactive”.

In the case of `O=C(/C=C/Sc1ncn[nH]1)c1ccc(Cl)cc1`, the B-score was 7 (active).

For `CC(=O)Nc1ccc(C(=O)N(C2=NC(C)CS2)c2ccc(Cl)cc2)cc1` (stereo not drawn), the B-score result was “inactive”.

As for `O=C(Nc1cccc([N+](=O)[O-])c1)N1CCc2ccccc2C1`, the B-score was 7 (active).

With `CCOC(=O)c1ccc2c(c1)nc(C)n2CC`, the B-score result was “inactive”.

`COc1cccc(OCCCN2CCCCCC2)c1`: the B-score result was “inactive”.

Turning to `CCN1CCN(CCNC(=O)c2ccc(/C=C3/Sc4ccccc4N(Cc4cccc(C)c4)C3=O)cc2)CC1`, the B-score is 13 (active).

For `CCOC(=O)c1ccc(NC(=O)CSc2nnc(COc3ccccc3OC)n2C)cc1`, the B-score entry is “inactive”.

For the compound `CCCCN(C)CCCNC(=O)c1cc(-c2cccs2)nc2ccccc12`, the B-score result was “inactive”.

Regarding `CCOC(=O)c1cc2sccc2n1Cc1ccc(C#N)cc1`, the B-score entry was “inactive”.

As for `CCn1c(C)c(C)c2cc(C(=O)N3CCN(c4cccc(C)c4C)CC3)ccc21`, the B-score is 10 (active).

Consider `Cc1ccc2c(c1)N(CC(=O)NCC1CCCO1)C(=O)CO2` (stereo not drawn), for which the B-score result is “inactive”.

For the compound `CCC(=O)NC(Nc1nc2ccc(C)cc2s1)(C(=O)OC)C(F)(F)F` (stereo not drawn), the B-score result was “inactive”.

With `CCC(=O)c1ccc(OCC(O)Cn2nc(C)c(C(C)=O)c2C)cc1` (stereo not drawn), the B-score entry was “inactive”.

In the case of `CC(C)(C)n1nnnc1C(c1cccs1)N(Cc1cccnc1)CC1CCCO1` (stereo not drawn), the B-score entry is “inactive”.

For the compound `O=C(CN1C(=O)NC2(CCCCCC2)C1=O)NC1CC1`, the B-score result was “inactive”.

With `CCCc1cc(=S)n2c([nH]c3ccccc32)c1C#N`, the B-score was 8 (active).

Consider `CC(C)(C)C(=O)N(Cc1ccccc1)c1ccccn1`, for which the B-score entry is “inactive”.

As for `Cc1nnc2n1N=C(c1ccc3c(c1)NC(=O)CO3)CS2`, the B-score result is “inactive”.

On to `Cc1ccccc1N1CCN(S(=O)(=O)c2ccc3ccccc3c2)CC1`, for which the B-score entry was “inactive”.

Consider `COc1ccc(C2C(C#N)=C(/N=C/N3CCOCC3)OC3=C2C(=O)CC(C)(C)C3)cc1OC` (stereo not drawn), for which the B-score result is “inactive”.

With `O=C(O)c1ccccc1-c1ccccc1C(=O)Nc1ccccc1Br`, the B-score entry was “inactive”.

Turning to `O=C(c1ccc2c(c1)N(Cc1ccc(F)cc1)C(=O)c1ccccc1S2(=O)=O)N1CCN(c2ccccn2)CC1`, the B-score result was “inactive”.

Consider `Cc1cc(O)ccc1NC1=CC(=O)CC(C)(C)C1`, for which the B-score entry is “inactive”.

`COc1cc2c3c(c1)/C(=C1/SC(=S)NC1=O)C(=O)N3C(C)(C)C=C2C`: the B-score entry is “inactive”.

Turning to `O=C(Nc1cccc(Cl)c1)Nc1ccccc1NS(=O)(=O)c1cccs1`, the B-score is 14 (active).

Consider `Cc1cccc(NC(=S)Nc2ccc(Br)cc2)c1`, for which the B-score was 6 (active).

Take `O=C(Nc1cccc(S(=O)(=O)Nc2ccc(Cl)cc2)c1)c1ccc2c(c1)OCCO2`: the B-score entry was “inactive”.

As for `O=C(Nc1cccc(F)c1)NC1CCCCCCC1`, the B-score result was “inactive”.

Regarding `COc1ccc(-n2c(C)cc(C(=O)COC(=O)c3cc(OC)c(OC)cc3NC(=O)c3cccs3)c2C)cc1`, the B-score entry is “inactive”.

`CCOC(=O)c1nc(C)n(-c2ccc(Cl)cc2Cl)n1`: the B-score entry is “inactive”.

In the case of `O=C(CCCN1C(=O)/C(=C\c2ccccc2)SC1=S)Nc1ccccc1O`, the B-score entry was “inactive”.

Regarding `COc1ccc(-c2oc(/N=C/N3CCCC3)c(C#N)c2-c2ccc(OC)cc2)cc1`, the B-score entry is “inactive”.

On to `CCC(C)[C@@H](C(=O)N1CCNCC1)n1cc(CCCCN)nn1` (stereo partly drawn), for which the B-score entry was “inactive”.

Turning to `COc1ccc(N2CCN(C(=O)c3ccc(N4CCCCS4(=O)=O)cc3)CC2)cc1`, the B-score entry is “inactive”.

Turning to `CCc1ccc(NC(=O)N2CCc3ccccc3C2)cc1`, the B-score entry is “inactive”.

For `CCC(C)NC(=O)CN(C1CCCCC1)S(C)(=O)=O` (stereo not drawn), the B-score entry was “inactive”.

For the compound `CCOC(=O)N1CCN(C(=O)C2CCN(S(=O)(=O)c3cc(Cl)ccc3OCC)CC2)CC1`, the B-score entry was “inactive”.

For the compound `CNC(=O)C1CC(=O)N(Cc2ccc3c(c2)OCO3)C(=Nc2ccc(F)cc2)S1` (stereo not drawn), the B-score result was “inactive”.

Consider `Nc1cc(OC(=O)c2ccccc2Br)nn1S(=O)(=O)c1ccccc1`, for which the B-score result was “inactive”.

With `CCc1ccc(CN(C)C(=O)C2CCC(=O)N(Cc3cccc(OC)c3)C2)nc1` (stereo not drawn), the B-score entry is “inactive”.

Take `Cc1cc(C)cc(N(CC(=O)N2CC=C(c3ccccc3)CC2)S(=O)(=O)c2c(C)noc2C)c1`: the B-score was 6 (active).

With `COc1ccc(CCNC(=O)CN(c2ccccc2)S(C)(=O)=O)cc1`, the B-score entry is “inactive”.

Take `Cc1ccc(C(=O)OCC(=O)NC(=O)Cc2ccccc2)c(O)c1`: the B-score entry was “inactive”.

Take `CCc1nc(N2CCN(C(C)=O)CC2)c2c3c(sc2n1)CCCC3`: the B-score entry is “inactive”.

In the case of `Cc1ccc(C)c(NC(CC(=O)c2ccccc2)C(=O)OCC(=O)c2cccs2)c1` (stereo not drawn), the B-score result is “inactive”.

Take `CCOC(=O)CCc1c(C)c(C#N)c2[nH]c3ccccc3n2c1=O`: the B-score entry was “inactive”.

`COc1ccc(Nc2ncnc3ccc(Br)cc23)c(OC)c1`: the B-score entry was “inactive”.

As for `O=C(CSc1nnc(SCc2ccc(F)cc2)s1)Nc1ccc(C(=O)O)cc1`, the B-score result was “inactive”.

As for `CCn1cc(CNC(=O)c2cc([N+](=O)[O-])c(C)c([N+](=O)[O-])c2)cn1`, the B-score entry was “inactive”.

Turning to `O=C(NCCc1ccc(Cl)cc1)c1cccc(N2CCCC2=O)c1`, the B-score entry was “inactive”.

Take `CN1CCc2ccccc2C1Cc1ccccc1NC(=O)c1sc2ccccc2c1Cl` (stereo not drawn): the B-score result is “inactive”.

On to `O=C(Cc1ccsc1)N1CCN(S(=O)(=O)c2cc(C(F)(F)F)cc(C(F)(F)F)c2)CC1`, for which the B-score result is “inactive”.

Turning to `CCOC(=O)c1c(NC(=S)NC)sc2c1CCCC2`, the B-score entry was “inactive”.

With `O=S(=O)(c1ccc(Cl)cc1)c1nc(-c2ccco2)oc1N1CCCCC1`, the B-score entry is “inactive”.

Regarding `CCC(C(=O)OCC(=O)Nc1ccc(C(=O)Nc2ccc(OC)cc2)cc1)c1ccccc1` (stereo not drawn), the B-score result is “inactive”.

Consider `CCOn1c(SC(C)C)nc2ccccc2c1=O`, for which the B-score entry was “inactive”.

For the compound `Cc1nc(Nc2ccc3c(c2)OCCO3)c2nnn(Cc3ccccc3Cl)c2n1`, the B-score was 7 (active).

Take `CC(=O)Oc1c(C(=O)c2nnc(C)o2)c(=O)n(Cc2ccccc2)c2ccccc12`: the B-score entry is “inactive”.

Consider `Cc1ccc(C(=O)NCCN2CCOCC2)cc1C`, for which the B-score result is “inactive”.

Take `C/C(=N\NC(=O)Cc1ccccc1[N+](=O)[O-])c1cccnc1`: the B-score entry is “inactive”.

Take `Clc1ccc(CSc2nnc3c(n2)[nH]c2ccccc23)cc1`: the B-score entry is “inactive”.

As for `CCNC(=S)N(CCN(CC)CC)Cc1cc2cc3c(cc2[nH]c1=O)OCO3`, the B-score entry is “inactive”.

Regarding `CCc1ccc(OCC(=O)NCC(c2ccc(Cl)cc2)N2CCCCC2)cc1` (stereo not drawn), the B-score result was “inactive”.

Turning to `Cc1ccc(OC(=O)c2cncc(Br)c2)c(C)c1`, the B-score entry was “inactive”.

Take `O=C(NCCN1CCOCC1)/C(=C/c1ccc(F)cc1)NC(=O)c1ccccc1`: the B-score entry is “inactive”.

With `CCOc1ccc(NC(=O)COc2ccc(C(=O)N3CCC(C(N)=O)CC3)cc2OC)cc1`, the B-score entry was “inactive”.

`COCCN1Cc2cccc(C(=O)Nc3ccccc3OC)c2C1=O`: the B-score entry was “inactive”.

As for `C=CCn1c(-c2ccccc2OCC)n[nH]c1=S`, the B-score was 6 (active).
